Assay results published in PubChem BioAssay (NCI).
Compounds without any hit were thinned out: in the full panel of roughly 83,000, 20% have a hit.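 Method: cells in 96-well plates; compound added at one concentration; 48 h incubation; percent growth measured; values under 10 scored active.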 Unmarked numbers belong to inactive results. Activity calls are given as the source filed them.

System: COLO 205 colon
Assay: NCI-60 one-dose screen, 48 h (100 = growth as untreated, 0 = no growth, -100 = all killed)
Details: 10 µM
Method: Cells are grown in 96 well plates and exposed to the test compound for 48 hours. Compounds are tested at a single concentration, which is 10^-5 M for most compounds. The reported endpoint is percent growth (GI% or GIPRCNT), where numbers from 0 - 100% represent growth inhibition, and numbers from -100% - 0 represent cell death. For example, a value of 40 represents 60% growth inhibition. A value of 0 means no net growth occurred over the course of the experiment. A value of -40 indicates 40% of cells at the beginning of the experiment died by the end of the experiment. A value of -100 means all cells are dead at the end of the experiment.
NCI-60 Human Tumor Cell Lines Screen was performed using the standard one-dose NCI protocol, which is described in more detail at https://dtp.cancer.gov/discovery_development/nci-60/default.htm.
Compounds with GIPRCNT values below 10 were considered active. Activity score was based on GIPRCNT using the following formula: […]
Score is 0 for GIPRCNT values of 100 or above, 50 for GIPRCNT values of 0, and 100 for GIPRCNT values of -100.

**Q.** Which growth does the source give for `CCC(C)[C@H]1O[C@]2(C=C[C@@H]1C)C[C@@H]1C[C@@H](C/C=C(\C)[C@@H](OC3C[C@H](OC)C(O[C@H]4C[C@H](OC)[C@@H](O)[C@H](C)O4)[C@H](C)O3)[C@@H](C)/C=C/C=C3\CO[C@@H]4[C@H](O)C(C)=C[C@@H](C(=O)O1)[C@]34O)O2` (stereo not given in full) here?
**A.** Its growth is -64.5% (active).

**Q.** How did the growth turn out when `CC(=O)O[C@H]1C[C@H](O[C@H]2[C@@H](O)C[C@H](O[C@H]3[C@@H](O)C[C@H](O[C@H]4CC[C@@]5(C)C(CCC6C5C[C@@H](O)[C@]5(C)[C@@H](C7=CC(=O)OC7)CC[C@]65O)C4)O[C@@H]3C)O[C@@H]2C)O[C@H](C)[C@H]1O[C@@H]1O[C@H](CO)[C@@H](O)[C@H](O)[C@H]1O` (stereo not given in full) was run?
**A.** Its growth is -74.2% (active).

**Q.** For `O=C(O)CNC(=O)c1ccccc1`, which growth is on record?
**A.** The growth was 104%.

**Q.** With `NS(=O)(=O)c1nc[nH]c1[N+](=O)[O-]` as the compound, how does the growth read?
**A.** The growth was 113%.

**Q.** How did the growth turn out when `COc1ccc(C2SCC(=O)Nc3c2c(C)nn3-c2nc3ccc(C)cc3s2)cc1O` (stereo not given) was run?
**A.** The growth was 35.1%.

**Q.** Which growth does the source give for `C[CH2][Sn]([CH2]C)([CH2]C)[NH]S(=O)(=O)c1ccc(C)cc1` here?
**A.** The growth was 128%.

**Q.** How did the growth turn out when `COc1ccc(/C=C(/C(=O)N2CCCC2)c2cc(OC)c(OC)c(OC)c2)cc1N` was run?
**A.** Its growth is 5.31% (active).

**Q.** With `CC(=O)O[C@H]1CCC2C3CCC4=C/C(=N/O)CCC4(C)C3CCC21C` (stereo not given in full) as the compound, how does the growth read?
**A.** Its growth is 107%.

**Q.** `CCOC(=O)C1(c2ccccc2)CCN(CC(=O)c2ccc(NC(C)=O)cc2)CC1` was tested. Which growth did it give?
**A.** Its growth is 103%.

**Q.** How did the growth turn out when `Oc1c(Br)cc(Br)cc1Br.[Cu+2]` was run?
**A.** The growth was 108%.

**Q.** `O=c1cc[nH]c(=O)o1` was tested. Which growth did it give?
**A.** The growth was 104%.

**Q.** With `CO[C@@H](c1ccccc1Cl)[C@H](C)OC(N)=O` as the compound, how does the growth read?
**A.** The growth was 101%.

**Q.** How did the growth turn out when `COc1ccc(OC)c(/C=C(/C)[N+](=O)[O-])c1` was run?
**A.** Its growth is -38.9% (active).

**Q.** `Oc1ccc(Br)cc1CN1CCN(Cc2ccc(Cl)cc2)CC1` was tested. Which growth did it give?
**A.** Its growth is 71.1%.

**Q.** How did the growth turn out when `ClCCN(CCCl)c1ccc(/C=C\c2ccnc3ccccc23)cc1` was run?
**A.** The growth was 88.8%.

**Q.** How did the growth turn out when `CNc1ccc(C(=O)CC(O)CCC(C)C2OC(=O)CC(O)CC(=O)CC(O)CC(O)CC(O)CC(O)CC3(O)CC(O)C(C(=O)OC)C(CC(O[C@@H]4O[C@H](C)[C@@H](O)[C@H](N)[C@@H]4O)/C=C/C=C/C=C/C=C/C=C/C=C/C=C/C2C)O3)cc1` (stereo not given in full) was run?
**A.** Its growth is 2.91% (active).

**Q.** `NCCc1cc(O)c(O)cc1O` was tested. Which growth did it give?
**A.** Its growth is 106%.

**Q.** Which growth does the source give for `C[C@]12C[C@H](O)[C@H]3[C@@H](CCC4=CC(=O)CC[C@@]43C)[C@@H]1CC[C@@H]2O` here?
**A.** Its growth is 99.8%.

**Q.** With `ClCCN(CCCl)c1nc(Cl)c(C2CC(c3ccccc3)=NN2c2ccccc2)s1` (stereo not given) as the compound, how does the growth read?
**A.** Its growth is 95.3%.

**Q.** For `O=C(N/N=C/c1ccc([N+](=O)[O-])o1)c1cc([N+](=O)[O-])cc([N+](=O)[O-])c1O`, which growth is on record?
**A.** Its growth is 107%.

**Q.** `O=C(/C=C/c1ccccc1)N[C@@H](CO)Cc1cnc[nH]1` was tested. Which growth did it give?
**A.** Its growth is 104%.

**Q.** For `S=P(N1CCCCCC1)(N1CC1)N1CC1`, which growth is on record?
**A.** Its growth is 93.9%.

**Q.** Which growth does the source give for `CSc1ccccc1NP1(=O)OCC(C)([N+](=O)[O-])CO1` (stereo not given) here?
**A.** The growth was 116%.

**Q.** For `COc1ccc(/C=C\c2cc(OC)c(OC)c(OC)c2)cc1N/C=C\C(=O)c1c[nH]c2ccccc12`, which growth is on record?
**A.** Its growth is -65.6% (active).

**Q.** Which growth does the source give for `OB([O][Hg][c]1ccccc1)[O][Hg][c]1ccccc1` here?
**A.** The growth was -100% (active).

**Q.** For `N#CC1=C(N)Oc2cc3c(cc2C1c1cccs1)OCO3` (stereo not given), which growth is on record?
**A.** The growth was -7.45% (active).

**Q.** How did the growth turn out when `S=P(NC1CCCCC1)(N1CC1)N1CC1` was run?
**A.** Its growth is 179%.

**Q.** How did the growth turn out when `CC(C)(O)/C=C/C(=O)[C@](C)(O)[C@H]1[C@H](O)C[C@@]2(C)[C@@H]3CC=C4[C@@H](C=C(O)C(=O)C4(C)C)[C@]3(C)C(=O)C[C@]12C` was run?
**A.** The growth was -52.3% (active).

**Q.** For `O=[As]c1ccc(C(=O)c2ccc(Oc3ccccc3)cc2)cc1` (stereo not given), which growth is on record?
**A.** The growth was -89.2% (active).

**Q.** Which growth does the source give for `C[CH2][Pb]([CH2]C)([CH2]C)[O]C(=O)c1ccc(N)cc1` here?
**A.** The growth was 92.5%.

**Q.** How did the growth turn out when `C/C(=N/OC(=O)N(C)C)c1cc(Cl)ccc1Cl` was run?
**A.** The growth was 100%.

**Q.** For `CC[C@]12C=CCN3CC[C@@]4(c5ccc(OC)cc5N(C)[C@H]4[C@@](O)(C(=O)OC)[C@@H]1OC(=O)CCCN1CCN(CCCC(=O)O[C@@H]4[C@]5(CC)C=CCN6CC[C@@]7(c8ccc(OC)cc8N(C)[C@H]7[C@@]4(O)C(=O)OC)[C@@H]65)CC1)[C@@H]32`, which growth is on record?
**A.** The growth was -79% (active).

**Q.** With `CC(C)(C)NCC(O)c1ccccc1Cl` (stereo not given) as the compound, how does the growth read?
**A.** The growth was 5.34% (active).

**Q.** How did the growth turn out when `CC1(C)CC(=O)CC(C)(C)N1N=O` was run?
**A.** Its growth is 96.2%.

**Q.** `Oc1ccccc1OB(Oc1ccccc1O)N(CCCl)CCCl` was tested. Which growth did it give?
**A.** The growth was 98.4%.

**Q.** How did the growth turn out when `C[C@]12CCC(=O)CC1CC[C@@H]1C2CC[C@@]2(C)C1CC[C@@H]2OC(=O)CC[Se][Se]CCC(=O)O[C@H]1CCC2[C@@H]3CCC4CC(=O)CC[C@]4(C)C3CC[C@@]21C` (stereo not given in full) was run?
**A.** The growth was 122%.

**Q.** How did the growth turn out when `O=C1C=CC(=O)C2C1C1(Cl)C(Cl)=C(Cl)C2(Cl)C1(Cl)Cl` (stereo not given) was run?
**A.** The growth was 74.7%.

**Q.** Which growth does the source give for `O=C(Nc1ccc(S(=O)(=O)F)cc1)Oc1ccccc1` here?
**A.** Its growth is 110%.

**Q.** How did the growth turn out when `COc1ccc(CN2CCN(Cc3ccccc3)CC2)c(O)c1` was run?
**A.** The growth was 95.5%.

**Q.** `CC1(C)N=C(N)N=C(N)N1c1cccc(C(=O)Nc2cccc(S(=O)(=O)F)c2)c1` was tested. Which growth did it give?
**A.** Its growth is 120%.
